According to the supplement of paper PMC10849652:
Of roughly 7,900 targets only a part is listed; those with a hit were picked by preference. About 0.6% of all pairs of compound and target were hits.

Tests used:
Assay in all cases: log2 fold change, soluble protein after heating vs DMSO (PISA); higher = thermal stabilisation; K562 cells, 10 uM, 30 min; active = over 0.2 and 3.5 SD of the protein, either way, in both replicates (recomputed)
alvocidib = compound: CN1CC[C@H](c2c(O)cc(O)c3c(=O)cc(-c4ccccc4Cl)oc23)[C@H](O)C1 [alvocidib]
How it was run: (§1)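 K562 cells at 2×10^6 cells/mL were exposed to 10 μM compound for 30 min, then aliquots were heated for 3 min across 48°C-58°C, pooled, and extracted in PBS containing 0.5% NP-40 at 4°C. The supernatant after 21,000xg for 90 min was taken as soluble protein and measured by TMTpro 16plex LC-MS/MS with channel sums equalised. Thermal stability is reported relative to control samples, with values from duplicates. Fold changes are given on a log2 scale.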

zotarolimus = compound: CO[C@H]1C[C@@H]2CC[C@@H](C)[C@@](O)(O2)C(=O)C(=O)N2CCCC[C@H]2C(=O)O[C@H]([C@H](C)C[C@@H]2CC[C@H](n3cnnn3)[C@H](OC)C2)CC(=O)[C@H](C)/C=C(\C)[C@@H](O)[C@@H](OC)C(=O)[C@H](C)C[C@H](C)/C=C/C=C/C=C/1C [zotarolimus]
How it was run: as §1

sotrastaurin = compound: CN1CCN(c2nc(C3=C(c4c[nH]c5ccccc45)C(=O)NC3=O)c3ccccc3n2)CC1 [sotrastaurin]
How it was run: as §1

filanesib = compound: CON(C)C(=O)N1N=C(c2cc(F)ccc2F)S[C@@]1(CCCN)c1ccccc1 [filanesib]
How it was run: as §1

pictilisib = compound: CS(=O)(=O)N1CCN(Cc2cc3nc(-c4cccc5[nH]ncc45)nc(N4CCOCC4)c3s2)CC1 [pictilisib]
How it was run: as §1

[1] = compound: CNC(=O)C1=CC=CC=C1NC2=NC(=NC=C2Cl)NC3=C(C=C(C=C3)N4CCOCC4)OC
How it was run: as §1

defactinib = compound: CNC(=O)c1ccc(Nc2ncc(C(F)(F)F)c(NCc3nccnc3N(C)S(C)(=O)=O)n2)cc1 [defactinib]
How it was run: as §1

rucaparib = compound: CNCc1ccc(-c2[nH]c3cc(F)cc4c3c2CCNC4=O)cc1 [rucaparib]
How it was run: as §1

encorafenib = compound: COC(=O)N[C@@H](C)CNc1nccc(-c2cn(C(C)C)nc2-c2cc(Cl)cc(NS(C)(=O)=O)c2F)n1 [encorafenib]
How it was run: as §1

[2] = compound: COC(=O)[C@H](CCSC)NC(=O)C1=C(C=C(C=C1)NC[C@H](CS)N)C2=CC=CC=C2
How it was run: as §1

[3] = compound: COC1=CC=C(C=C1)CN2C=CC3=C2C=C(C=C3)C(=O)NO
How it was run: as §1

idasanutlin = compound: COc1cc(C(=O)O)ccc1NC(=O)[C@@H]1N[C@@H](CC(C)(C)C)[C@](C#N)(c2ccc(Cl)cc2F)[C@H]1c1cccc(Cl)c1F [idasanutlin]
How it was run: as §1

[4] = compound: COc1cc2nc(-c3cc(F)ccc3O)nc(N[C@@H]3CNC[C@H]3C(C)(C)O)c2cc1OC
How it was run: as §1

lapatinib = compound: CS(=O)(=O)CCNCc1ccc(-c2ccc3ncnc(Nc4ccc(OCc5cccc(F)c5)c(Cl)c4)c3c2)o1 [lapatinib]
How it was run: as §1

Tubastatin A = compound: CN1CCc2c(c3ccccc3n2Cc2ccc(C(=O)NO)cc2)C1 [Tubastatin A]
How it was run: as §1

alisertib = compound: COc1cc(Nc2ncc3c(n2)-c2ccc(Cl)cc2C(c2c(F)cccc2OC)=NC3)ccc1C(=O)O [alisertib]
How it was run: as §1

gefitinib = compound: COc1cc2ncnc(Nc3ccc(F)c(Cl)c3)c2cc1OCCCN1CCOCC1 [gefitinib]
How it was run: as §1

[5] = compound: COc1cccc2cc(-c3nc([C@H]4CC[C@H](C(=O)O)CC4)n4ncnc(N)c34)[nH]c12
How it was run: as §1

saracatinib = compound: CN1CCN(CCOc2cc(OC3CCOCC3)c3c(Nc4c(Cl)ccc5c4OCO5)ncnc3c2)CC1 [saracatinib]
How it was run: as §1

[6] = compound: CNc1nc(-c2ccc3c(N)n[nH]c3c2)cc(N2C[C@@H](C(=O)NC3CCCCC3)CC[C@H]2C)n1
How it was run: as §1

Measured: log2 fold change

PSMD8 (UniProt K7EK21)
inactive: alvocidib 0.25 | zotarolimus -0.174

PRKD2 (UniProt M0R346)
inactive: sotrastaurin -0.247 | filanesib 0.038 | pictilisib 0.06

PSMB9 (UniProt P28065)
UniProt P28065, sequence (P28065 whole entry, looked up): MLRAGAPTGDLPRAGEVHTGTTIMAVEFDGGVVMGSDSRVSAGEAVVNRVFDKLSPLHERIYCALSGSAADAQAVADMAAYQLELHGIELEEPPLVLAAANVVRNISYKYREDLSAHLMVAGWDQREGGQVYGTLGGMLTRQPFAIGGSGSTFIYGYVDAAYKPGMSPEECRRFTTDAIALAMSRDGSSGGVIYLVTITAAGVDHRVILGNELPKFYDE
inactive: sotrastaurin 0.074 | alvocidib 0.071 | [1] 0.062 | defactinib -0.008 | rucaparib 0.296 | encorafenib -0.22 | [2] 0.094 | [3] 0.25 | filanesib 0.189 | zotarolimus -0.08 | idasanutlin -0.028 | [4] 0.246 | lapatinib -0.064 | pictilisib -0.006

PCNX1 (UniProt Q96RV3)
inactive: Tubastatin A -0.041 | defactinib 0.027 | rucaparib -0.123 | encorafenib 0.085 | [2] -0.039 | alisertib -0.059 | [4] 0.34 | gefitinib -0.028 | [5] 0.035 | lapatinib -0.475

PPP2R5C isoform 2 (UniProt Q13362)
UniProt Q13362, sequence (Q13362 whole entry, looked up): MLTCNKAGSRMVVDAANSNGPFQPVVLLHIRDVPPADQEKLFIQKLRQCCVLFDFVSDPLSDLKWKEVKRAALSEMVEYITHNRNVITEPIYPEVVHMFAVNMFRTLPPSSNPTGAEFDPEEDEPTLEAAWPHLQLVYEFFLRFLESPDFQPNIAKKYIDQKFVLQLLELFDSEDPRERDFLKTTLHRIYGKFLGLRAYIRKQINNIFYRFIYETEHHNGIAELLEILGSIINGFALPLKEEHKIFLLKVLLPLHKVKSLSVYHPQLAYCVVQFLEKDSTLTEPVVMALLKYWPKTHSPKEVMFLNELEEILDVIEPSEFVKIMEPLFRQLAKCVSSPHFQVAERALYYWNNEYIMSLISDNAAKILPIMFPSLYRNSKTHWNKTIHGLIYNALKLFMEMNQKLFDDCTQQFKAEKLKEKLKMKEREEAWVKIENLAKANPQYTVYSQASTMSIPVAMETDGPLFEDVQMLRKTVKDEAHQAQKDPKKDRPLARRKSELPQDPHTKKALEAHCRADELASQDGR
inactive: [1] -0.017 | rucaparib -0.063 | encorafenib 0.003 | [3] 0.159 | alisertib 0.005 | [5] -0.009

PDE4DIP (UniProt E9PS60)
inactive: alvocidib 0.095 | [1] -0.196 | defactinib 0.095 | rucaparib 0.172 | encorafenib 0.125 | [2] 0.032 | [3] 0 | zotarolimus -0.032

PIM1 isoform 2 (UniProt P11309)
UniProt P11309, sequence (P11309 whole entry, looked up): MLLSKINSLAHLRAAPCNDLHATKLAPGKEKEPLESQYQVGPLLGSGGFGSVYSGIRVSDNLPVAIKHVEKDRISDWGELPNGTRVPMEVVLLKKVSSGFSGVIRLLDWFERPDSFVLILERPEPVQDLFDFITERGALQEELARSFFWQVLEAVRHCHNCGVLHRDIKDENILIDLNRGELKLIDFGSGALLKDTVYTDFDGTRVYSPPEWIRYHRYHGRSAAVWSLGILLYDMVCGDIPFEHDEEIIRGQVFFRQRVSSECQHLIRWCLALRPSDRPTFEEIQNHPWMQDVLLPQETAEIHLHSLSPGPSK
inactive: alisertib 0.267 | [5] -0.327 | pictilisib -0.126

PUM1 (UniProt Q14671)
inactive: saracatinib -0.155 | alvocidib -0.083 | Tubastatin A 0 | [1] -0.348 | [6] -0.232 | [3] -0.029 | zotarolimus -0.076 | idasanutlin 0.037 | pictilisib 0.032

PCF11 (UniProt O94913)
inactive: alvocidib 0.027 | defactinib -0.059 | encorafenib -0.06 | [2] 0.095 | [3] -0.169 | zotarolimus -0.119 | idasanutlin -0.097 | alisertib 0.015 | [4] 0.076 | [5] 0.106 | lapatinib 0.012 | pictilisib 0.027
active: rucaparib -0.995

PTK2B (UniProt Q14289)
UniProt Q14289, sequence (Q14289 whole entry, looked up): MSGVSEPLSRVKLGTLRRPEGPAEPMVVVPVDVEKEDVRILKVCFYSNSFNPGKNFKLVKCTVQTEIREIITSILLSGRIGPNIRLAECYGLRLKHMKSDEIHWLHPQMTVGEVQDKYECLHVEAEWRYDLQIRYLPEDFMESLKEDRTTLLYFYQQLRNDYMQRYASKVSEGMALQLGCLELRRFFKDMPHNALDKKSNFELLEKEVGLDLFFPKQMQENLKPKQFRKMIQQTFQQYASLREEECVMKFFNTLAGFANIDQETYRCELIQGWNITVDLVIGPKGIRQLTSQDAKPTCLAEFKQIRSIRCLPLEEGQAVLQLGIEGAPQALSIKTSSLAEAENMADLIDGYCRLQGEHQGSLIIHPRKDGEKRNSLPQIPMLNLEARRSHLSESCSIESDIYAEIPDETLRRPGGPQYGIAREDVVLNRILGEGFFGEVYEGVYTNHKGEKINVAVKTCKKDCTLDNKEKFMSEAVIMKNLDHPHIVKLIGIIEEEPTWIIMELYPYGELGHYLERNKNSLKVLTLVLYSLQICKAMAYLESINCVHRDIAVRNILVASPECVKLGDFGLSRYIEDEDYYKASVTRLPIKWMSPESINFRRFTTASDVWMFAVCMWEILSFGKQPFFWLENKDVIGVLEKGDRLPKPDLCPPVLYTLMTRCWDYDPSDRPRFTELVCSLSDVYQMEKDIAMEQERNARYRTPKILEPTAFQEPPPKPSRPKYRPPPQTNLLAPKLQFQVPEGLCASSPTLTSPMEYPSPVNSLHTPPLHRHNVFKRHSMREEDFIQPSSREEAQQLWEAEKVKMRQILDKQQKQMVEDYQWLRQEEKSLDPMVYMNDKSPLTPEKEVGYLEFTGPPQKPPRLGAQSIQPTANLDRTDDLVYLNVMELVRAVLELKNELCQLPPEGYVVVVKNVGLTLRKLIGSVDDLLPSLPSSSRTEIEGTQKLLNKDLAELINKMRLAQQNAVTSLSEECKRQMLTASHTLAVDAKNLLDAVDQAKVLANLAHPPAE
inactive: saracatinib 0.163 | sotrastaurin -0.104 | Tubastatin A 0.078 | [1] 0.309 | defactinib 0.36 | [6] -0.034 | [2] -0.155 | [3] 0.083 | filanesib -0.077 | zotarolimus 0.019 | idasanutlin 0.026 | alisertib 0.064 | [4] 0.345 | gefitinib -0.011 | [5] -0.057 | lapatinib -0.022 | pictilisib 0.117

PRKX (UniProt P51817)
inactive: [1] -0.139 | alisertib 0.014 | [5] 0.098

PSMC1 (UniProt G3V4X1)
inactive: alvocidib 0.031 | [1] -0.011 | zotarolimus -0.045 | [4] -0.106 | gefitinib -0.036 | lapatinib -0.105 | pictilisib -0.071

POLR2E (UniProt P19388)
inactive: saracatinib -0.077 | alvocidib 0.212 | Tubastatin A -0.009 | [1] -0.076 | defactinib 0.216 | rucaparib 0.153 | [6] 0.104 | encorafenib 0.025 | [2] -0.081 | [3] 0.095 | zotarolimus -0.065 | idasanutlin -0.061 | alisertib -0.21 | gefitinib 0.007 | [5] 0.029 | lapatinib -0.013 | pictilisib 0.063
active: [4] 0.291

PHC3 isoform 7 (UniProt Q8NDX5)
UniProt Q8NDX5, sequence (Q8NDX5 whole entry, looked up): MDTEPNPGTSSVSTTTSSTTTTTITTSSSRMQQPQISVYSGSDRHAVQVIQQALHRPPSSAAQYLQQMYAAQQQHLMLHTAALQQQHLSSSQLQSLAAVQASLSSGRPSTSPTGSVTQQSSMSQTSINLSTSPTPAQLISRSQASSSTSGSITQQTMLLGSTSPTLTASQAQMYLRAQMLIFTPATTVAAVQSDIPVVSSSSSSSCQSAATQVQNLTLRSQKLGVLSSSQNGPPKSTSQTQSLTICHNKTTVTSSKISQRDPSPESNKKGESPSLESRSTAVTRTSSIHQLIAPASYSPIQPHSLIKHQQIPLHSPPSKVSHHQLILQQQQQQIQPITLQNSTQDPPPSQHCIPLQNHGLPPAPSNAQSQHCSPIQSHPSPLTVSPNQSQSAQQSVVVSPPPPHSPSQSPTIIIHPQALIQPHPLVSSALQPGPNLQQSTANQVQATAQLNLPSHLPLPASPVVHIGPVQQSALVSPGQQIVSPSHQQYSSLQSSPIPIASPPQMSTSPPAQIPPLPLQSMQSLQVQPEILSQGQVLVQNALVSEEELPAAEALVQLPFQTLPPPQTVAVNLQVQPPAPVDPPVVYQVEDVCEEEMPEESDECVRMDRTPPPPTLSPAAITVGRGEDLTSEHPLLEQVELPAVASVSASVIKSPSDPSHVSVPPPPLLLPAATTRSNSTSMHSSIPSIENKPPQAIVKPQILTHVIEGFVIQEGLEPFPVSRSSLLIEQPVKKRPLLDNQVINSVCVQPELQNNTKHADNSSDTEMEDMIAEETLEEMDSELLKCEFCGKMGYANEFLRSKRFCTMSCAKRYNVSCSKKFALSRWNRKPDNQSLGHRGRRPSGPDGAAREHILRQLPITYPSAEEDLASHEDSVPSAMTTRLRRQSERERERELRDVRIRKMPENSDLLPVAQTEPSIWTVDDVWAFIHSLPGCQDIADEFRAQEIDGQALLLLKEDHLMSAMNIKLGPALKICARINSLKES
inactive: sotrastaurin -0.071 | alvocidib -0.057 | [1] -0.007 | rucaparib -0.276 | encorafenib 0.154 | [3] 0.287 | filanesib -0.029 | zotarolimus 0.001 | alisertib -0.121 | [4] -0.03 | gefitinib -0.153 | [5] 0.203 | lapatinib 0.05

PKM isoform 2 (UniProt P14618)
UniProt P14618, sequence (P14618 whole entry, looked up): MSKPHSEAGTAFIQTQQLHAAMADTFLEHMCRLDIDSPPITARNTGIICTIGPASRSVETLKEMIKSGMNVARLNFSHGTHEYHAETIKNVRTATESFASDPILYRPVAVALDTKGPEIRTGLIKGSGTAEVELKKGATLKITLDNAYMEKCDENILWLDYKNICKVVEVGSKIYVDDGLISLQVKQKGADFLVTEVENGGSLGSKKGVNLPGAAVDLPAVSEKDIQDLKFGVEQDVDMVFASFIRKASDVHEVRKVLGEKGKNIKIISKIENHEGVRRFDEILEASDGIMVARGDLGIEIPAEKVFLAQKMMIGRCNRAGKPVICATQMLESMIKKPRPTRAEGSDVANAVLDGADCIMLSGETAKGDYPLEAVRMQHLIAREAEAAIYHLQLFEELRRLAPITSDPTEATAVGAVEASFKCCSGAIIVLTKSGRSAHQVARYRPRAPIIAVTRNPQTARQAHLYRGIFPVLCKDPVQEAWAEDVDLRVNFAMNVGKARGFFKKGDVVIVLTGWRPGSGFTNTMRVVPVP
inactive: saracatinib 0.202 | sotrastaurin -0.133 | Tubastatin A -0.052 | defactinib -0.045 | rucaparib 0.125 | [6] -0.063 | encorafenib -0.09 | [2] -0.081 | [3] 0.141 | filanesib 0.04 | idasanutlin -0.049 | alisertib -0.139 | [4] 0.141 | gefitinib -0.056 | [5] 0.059 | lapatinib -0.115 | pictilisib 0.109

PTEN isoform 2 (UniProt P60484)
UniProt P60484, sequence (P60484 whole entry, looked up): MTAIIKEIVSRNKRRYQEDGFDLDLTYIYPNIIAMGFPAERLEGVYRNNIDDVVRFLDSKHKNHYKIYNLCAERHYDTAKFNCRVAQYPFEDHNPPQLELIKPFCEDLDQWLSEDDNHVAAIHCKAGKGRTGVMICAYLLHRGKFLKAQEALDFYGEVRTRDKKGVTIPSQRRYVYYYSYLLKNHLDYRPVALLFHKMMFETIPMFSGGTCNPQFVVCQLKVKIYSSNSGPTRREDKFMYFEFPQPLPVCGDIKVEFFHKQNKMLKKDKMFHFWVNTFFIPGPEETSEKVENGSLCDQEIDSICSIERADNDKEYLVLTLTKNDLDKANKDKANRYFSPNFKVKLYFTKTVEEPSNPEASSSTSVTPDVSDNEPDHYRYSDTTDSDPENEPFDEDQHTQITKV
inactive: [1] -0.247 | rucaparib -0.108 | encorafenib 0.015 | [3] 0.081 | [4] -0.251 | lapatinib 0.094 | pictilisib -0.028

PKN2 (UniProt Q16513)
UniProt Q16513, sequence (Q16513 whole entry, looked up): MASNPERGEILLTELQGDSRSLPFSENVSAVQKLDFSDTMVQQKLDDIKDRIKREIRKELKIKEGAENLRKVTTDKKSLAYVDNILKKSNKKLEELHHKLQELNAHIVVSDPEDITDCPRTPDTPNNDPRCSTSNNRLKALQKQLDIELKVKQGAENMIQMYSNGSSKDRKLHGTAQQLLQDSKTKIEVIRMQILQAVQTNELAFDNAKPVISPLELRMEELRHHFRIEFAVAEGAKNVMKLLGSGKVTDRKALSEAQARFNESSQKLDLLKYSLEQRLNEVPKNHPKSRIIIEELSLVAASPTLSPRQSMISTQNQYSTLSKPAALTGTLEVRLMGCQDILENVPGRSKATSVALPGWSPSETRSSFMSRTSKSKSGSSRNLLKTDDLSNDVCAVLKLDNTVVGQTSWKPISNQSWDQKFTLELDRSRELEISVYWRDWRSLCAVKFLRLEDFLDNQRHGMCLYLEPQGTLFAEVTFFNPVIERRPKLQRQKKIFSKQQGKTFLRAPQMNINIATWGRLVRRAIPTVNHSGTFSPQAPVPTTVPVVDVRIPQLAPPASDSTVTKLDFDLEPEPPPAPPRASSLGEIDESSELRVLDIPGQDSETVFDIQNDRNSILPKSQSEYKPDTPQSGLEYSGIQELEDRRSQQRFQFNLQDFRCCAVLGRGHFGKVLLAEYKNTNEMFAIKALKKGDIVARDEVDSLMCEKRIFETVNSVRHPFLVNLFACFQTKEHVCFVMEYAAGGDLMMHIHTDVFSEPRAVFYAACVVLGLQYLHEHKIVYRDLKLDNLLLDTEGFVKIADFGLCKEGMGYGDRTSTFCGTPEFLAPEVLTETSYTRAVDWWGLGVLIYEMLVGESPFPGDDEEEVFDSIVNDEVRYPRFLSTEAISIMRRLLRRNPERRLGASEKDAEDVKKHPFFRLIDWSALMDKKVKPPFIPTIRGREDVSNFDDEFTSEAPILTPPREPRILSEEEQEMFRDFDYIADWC
inactive: saracatinib -0.059 | alvocidib -0.159 | Tubastatin A 0.025 | [1] 0.037 | defactinib -0.099 | rucaparib -0.039 | [6] -0.037 | encorafenib 0.024 | [2] -0.05 | [3] 0.001 | filanesib -0.085 | zotarolimus 0.01 | idasanutlin -0.016 | [4] -0.069 | gefitinib 0.004 | [5] 0.034 | lapatinib -0.013 | pictilisib 0
